Sampled rows, rich in hits. Any-hit rate of the full collection: about 0.5%.
E coli growth-1: inhibitors of Escherichia coli growth; OD600, 23 h; hits give low values; OD600 absorbance (concentration not given with the values); 330,000 tested, 0.21% active;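 active means OD600 absorbance below the run mean of sample wells minus 3.6 SD, in any replicate, cut at about 0.56 in these data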
Tat export inh: E. coli Tat transport inhibition. E. coli MC4100 TorA-mCherry Tat export, fluorescence. inhibition, % at 10 µM. 340,000 tested, 0.036% active. AID 488895;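 active means mean replicate inhibition at least 50% and at least half of replicates individually reaching 50%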;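 further: exported cargo escapes ClpAP degradation while cytoplasmic cargo is degraded and loses fluorescence; 0% = median of neutral control wells and 100% = median of NaSCN control wells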
phage Ecoli inh: E. coli growth loss with phage present | 360,000 tested, 0.26% active | inhibition, % at 11.9 µM | growth absorbance; in the data active means inhibition above about 11%
E coli growth-2: bacterial growth inhibition, counter-screen for AddAB inhibitors; E. coli V3065 growth, OD600 absorbance, 18 h; 330,000 tested, 0.27% active; inhibition, % at 11.9 µM; AID 449728;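 active means inhibition above the campaign's mean inhibition across all tested compounds plus 3 SD, cut at about 9.9% in these data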;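 further: uninfected addAB+ strain grown without phage in ampicillin broth; 0% = DMSO wells and 100% = ciprofloxacin 0.95 µg/ml wells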
AddAB inh: less growth of phage-infected E. coli with AddAB; AID 435030; E. coli expressing H. pylori AddAB, absorbance growth; 330,000 tested, 0.29% active; inhibition, % at 11.9 µM; in the data active means inhibition above about 12%;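 further: 0% = vehicle wells of infected cells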
AddAB conf: growth loss of T4-infected E. coli expressing H. pylori AddAB, confirmed | shares compounds with AddAB inh | E. coli V3065 expressing H. pylori AddAB, T4 phage, OD; T4 phage with gene 2 nonsense mutations | inhibition, % at 11.9 µM | 880 tested, 64% active | AID 488942;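 active means mean inhibition above a set limit taken from the earlier primary screen, cut at about 13% in these data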;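 further: higher means less bacterial growth since AddAB block lets phage replicate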
RecBCD counter: counter-screen: growth loss of RecBCD+ E. coli with mutant T4 phage. shares compounds with AddAB inh. E. coli V66 + mutant T4 phage, OD growth. inhibition, % at 11.9 µM. 880 tested, 73% active. AID 488955;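 active means mean inhibition above the mean of solvent-only control wells plus 3 SD, cut at about 4% in these data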;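 further: optical density read after an 18 h incubation at 37 °C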
Bact viability: counter-screen: bacterial growth inhibition; shares compounds with AddAB inh; bacterial viability, absorbance (AddAB counterscreen); inhibition, % at 11.9 µM; 880 tested, 35% active; AID 488956; in the data active means inhibition above about 25%
RecBCD conf: growth loss of phage-infected V66 E. coli, RecBCD confirmation screen. shares compounds with phage Ecoli inh. E. coli V66 + T4 2- phage, growth OD. inhibition, % at 11.9 µM. 890 tested, 45% active. AID 651982;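 active means mean inhibition over triplicates exceeding the hit threshold derived in the original primary screen, cut at about 11% in these data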
Ecoli viability: bacterial viability inhibition counter-screen for RecBCD | inhibition, % at 11.9 µM | shares compounds with phage Ecoli inh | AID 651983 | 890 tested, 29% active | E. coli viability, absorbance (OD) growth; in the data active means inhibition above about 20%;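 further: E. coli strain V66 grown with compound alone and no phage infection; 0% = bacteria with DMSO vehicle only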
AddAB phage OD: growth loss of phage-infected AddAB E. coli, RecBCD counter-screen; 890 tested, 45% active; E. coli expressing H. pylori AddAB + T4 phage, OD growth; gene 2 mutant T4, recBCD-deleted host; AID 651984; inhibition, % at 11.9 µM; shares compounds with phage Ecoli inh;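 active means mean inhibition above the solvent-only control wells' mean plus 3 SD, cut at about 22% in these data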;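 further: higher means less bacterial growth from phage killing when AddAB is blocked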
Active calls of the source: *; . = no result given; + = active, no number.

SMILES	E coli growth-1	Tat export inh	phage Ecoli inh	E coli growth-2	AddAB inh	AddAB conf	RecBCD counter	Bact viability	RecBCD conf	Ecoli viability	AddAB phage OD
CCCC(=O)NC(c1ccc(Cl)cc1)c1ccc2cccnc2c1O (stereo not drawn)	.	-10	18*	28*	19*	24*	23*	24	15*	19	27*
COc1cc(/C=C/C(=O)O)ccc1O	0.77	4	2	1	3	.	.	.	.	.	.
O=C(Nc1ccc(S(=O)(=O)N2CCOCC2)cc1)c1ccc([N+](=O)[O-])o1	0.66	-12	6	4	6	.	.	.	.	.	.
Cc1ccc(C=NNC(=O)c2nnn(-c3nonc3N)c2CN(C)c2ccccc2)s1	0.67	.	.	.	.	.	.	.	.	.	.
NC(=O)c1ccsc1NC(=O)c1ccc([N+](=O)[O-])o1	0.2*	-10	21*	88*	96*	100*	20*	68*	13*	16	101*
Cc1cc2ncn(/N=C/c3ccc([N+](=O)[O-])o3)c2cc1C	.	3	14*	32*	86*	99*	12*	46*	5	8	57*
NC(=O)C1CC2(CC(c3cccc(NC(=O)CC(c4ccccc4)c4ccccc4)c3)=NO2)CN1C(=O)c1ccccc1C(=O)c1ccccc1 (stereo not drawn)	0.73	.	.	.	.	.	.	.	.	.	.
CC1=NN(C(=O)c2ccc(Cn3ccc([N+](=O)[O-])n3)cc2)C(O)(C(F)(F)F)C1 (stereo not drawn)	0.73	5	5	7	14*	3	1	-1	.	.	.
O=C(NN=Cc1cc(Br)ccc1O)C(=O)Nc1ccccc1OC(F)(F)C(F)F	0.74	.	.	.	.	.	.	.	.	.	.
COc1ccc2c(c1)[n+](=O)c(C(C)=O)c(C)n2[O-]	0.69	3	1	0	1	.	.	.	.	.	.
O=C(NC(NC(=S)Nc1ccc(Cl)c(Cl)c1)C(Cl)(Cl)Cl)c1ccco1 (stereo not drawn)	0.62	-31	14*	14*	14*	20*	13*	14	8	10	11
COC(=O)c1ccc(C2CC(=O)O2)cc1 (stereo not drawn)	0.67	.	.	.	.	.	.	.	.	.	.
COc1ccc(C2=CC(=O)C[C@H](c3ccc(Cl)cc3)C2)cc1	.	12	2	-1	2	.	.	.	.	.	.
O=C(/C=C1\NC2(CCCC2)Cc2ccccc21)C(=O)N/N=C/c1ccccc1O	.	1	25*	13*	16*	30*	25*	22	19*	22*	25*
CC(=O)NC(c1ccc(C(C)C)cc1)c1ccc2cccnc2c1O (stereo not drawn)	.	3	23*	24*	20*	15*	17*	14	13*	16	20
Oc1c(C(c2ccc(Cl)cc2)N2CCCC2)cc(Cl)c2cccnc12 (stereo not drawn)	0.59	-3	20*	24*	17*	3	8.4*	1	7	8	7
CN(Cc1nc(Cc2ccccc2F)no1)CC1(N2CCOCC2)CCCCC1	0.65	9	2	-2	4	.	.	.	.	.	.
CCCCOC(=O)C(C)Oc1ccc(=O)n(-c2ccccc2)n1 (stereo not drawn)	0.77	-3	2	5	21*	4	1	-3	.	.	.
O=C(COC(=O)C1CCN(S(=O)(=O)c2ccc3c(c2)OCCO3)CC1)NC1CCCCC1	0.68	2	2	3	0	.	.	.	.	.	.
O=[N+]([O-])c1cc(F)c2cccnc2c1O	0.083*	-19	40*	54*	53*	50*	49*	41*	53*	53*	48*
O=C(COc1ccc(C=NNS(=O)(=O)c2ccccc2)cc1)N1CCOCC1	0.72	.	.	.	.	.	.	.	.	.	.
CN1CCN(C(c2ccccn2)c2cc(Cl)c3cccnc3c2O)CC1 (stereo not drawn)	0.62	-7	8	-1	5	.	.	.	.	.	.
COc1ccccc1C=CC(=O)NCC(=O)NN=Cc1ccccc1[N+](=O)[O-]	0.7	.	.	.	.	.	.	.	.	.	.
Cc1cn(C(CCCCN)C(=O)NCCCCCCCCCCC(=O)N2CCNCC2)nn1 (stereo not drawn)	0.7	.	.	.	.	.	.	.	.	.	.
O=[N+]([O-])c1cc(-c2ccc(C=Nc3nc4ccccn4c3-c3ccco3)o2)ccc1Cl	0.73	.	.	.	.	.	.	.	.	.	.
SMILES	E coli growth-1	Tat export inh	phage Ecoli inh	E coli growth-2	AddAB inh	AddAB conf	RecBCD counter	Bact viability	RecBCD conf	Ecoli viability	AddAB phage OD
CCOC(=O)C(C#N)=Cc1ccc(N2CCN(CC=Cc3ccccc3)CC2)cc1	0.71	.	.	.	.	.	.	.	.	.	.
CN(C)C=Nc1nc2nccc(-c3ccccn3)n2n1	0.69	.	.	.	.	.	.	.	.	.	.
CCOc1ccc(NC(=O)c2ccc(NC(=O)c3cn4c5c(c(N6CCN(C)CC6)c(F)cc5c3=O)OCC4C)cc2)cc1 (stereo not drawn)	0.067*	88*	99*	97*	95*	100*	100*	99*	103*	104*	104*
O=C(Nc1nnc(-c2cccs2)o1)c1cccc(C(F)(F)F)c1	0.5*	16	96*	13*	21*	16*	14*	12	9	8	17
COc1cccc(/C=N/NC(=O)c2ccc(-c3ccccc3)cc2)c1O	.	2	19*	17*	19*	6	16*	4	7	10	19
COc1ccc(CCc2cc(OC)c(OC)c(OC)c2)cc1	.	4	0	.	.	.	.	.	.	.	.
C[C@H]1c2cccc(O)c2C(O)=C2C(=O)C3(O)C(O)=C(C(N)=O)C(=O)[C@@H](N(C)C)[C@@H]3[C@@H](O)[C@@H]21 (stereo partly drawn)	.	152*	101*	97*	96*	101*	100*	101*	103*	104*	104*
O=C(Oc1c(Cl)cc(Cl)c2cccnc12)c1cccs1	0.14*	7	42*	43*	40*	51*	53*	56*	44*	53*	41*
O=C(N/N=C/c1c(O)n(-c2ccccc2Cl)c(=O)c2ccccc12)c1cccnc1	0.64	7	5	.	.	.	.	.	.	.	.
On1ccccc1=S	.	142*	+	76*	+	+	+	98*	+	105*	+
CC(CC(=O)Nc1cccc(C(F)(F)F)c1)=NNC(=O)Cc1ccccc1	0.6	.	.	.	.	.	.	.	.	.	.
Cc1onc(-c2ccccc2)c1C(=O)NC(=S)NNC(=O)c1ccc(O)cc1O	0.56	2	15*	20*	20*	13*	14*	18	9	11	25*
Cc1cc([N+](=O)[O-])nn1Cc1ccc(C(=O)N/N=C/c2ccc(O)cc2O)cc1	.	-2	17*	20*	19*	23*	19*	13	5	7	10
CCC(=O)NC(c1cccs1)c1cc(Cl)c2cccnc2c1O (stereo not drawn)	0.71	-4	26*	26*	23*	25*	22*	16	14*	21*	21
CCn1cc(C(=O)O)c(=O)c2cc(F)c(N3CCN(C(=S)NC(=O)c4ccccc4F)CC3)cc21	0.073*	1	16*	99*	98*	101*	99*	103*	101*	101*	101*
